Experimental data published in PubChem BioAssay (NCATS).
Results filed as inconclusive are left out. Entries that show only a call come without a potency. Calls of active or inactive are those of the source. Calls come from the whole dose curve; as a rule, active = well fitted cell-killing curve with a large enough effect; inconclusive = small, poorly fitted or top-dose-only effect, or effect the other way; inactive = no such curve, though single readings can be large or run the other way.

How the values were obtained:
[1] = Quantitative High-Throughput drug screen in 47 multiple myeloma cell lines against the NCATS MIPE library collection: FR4_PLB cell viability assay (AID 1918924; note: nearly all actives have a fitted effect of over 35% in size; note: potency is the fitted concentration of half-maximal effect); settings: FR4_PLB myeloma cells viability, CellTiter-Glo ATP, 48 h; series mostly up to 45.8 µM
Procedure, shortened: (§1)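 Inhibition of cell viability is measured here. Each line was plated at 500 cells per well, treated with MIPE 4.0 drugs, kept 48 hours at 37C, then assayed for ATP content by CellTiter-Glo luminescence.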

[2] = Quantitative High-Throughput drug screen in 47 multiple myeloma cell lines against the NCATS MIPE library collection: EJM_DSMZ cell viability assay (AID 1918926; note: nearly all actives have a fitted effect of over 30% in size); settings: EJM myeloma cell viability, CellTiter-Glo ATP, 48 h; series mostly up to 45.8 µM
Procedure, shortened: (§2)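 Luminescent ATP measurement with CellTiter-Glo gives viability, scaled between DMSO-only wells (100%) and media-only wells (0%). Cells, 500 per well, faced library compounds for 48 hours at 37C.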

[3] = Quantitative High-Throughput drug screen in 47 multiple myeloma cell lines against the NCATS MIPE library collection: ARP1_JJKsccF8 cell viability assay (AID 1918928; note: nearly all actives have a fitted effect of over 40% in size; note: potency is the fitted concentration of half-maximal effect); settings: ARP1 myeloma cells viability, CellTiter-Glo ATP, 48 h; series mostly up to 45.8 µM
Procedure, shortened: (§3)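 Here, 48 h treatment with MIPE 4.0 agents at 37 °C preceded an ATP luminescence read. Plating density was 500 cells per well.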

[4] = Quantitative High-Throughput drug screen in 47 multiple myeloma cell lines against the NCATS MIPE library collection: ARD_JJKsccE7 cell viability assay (AID 1918929); settings: ARD myeloma cell line viability, CellTiter-Glo, 48 h; series mostly up to 45.8 µM
Procedure, shortened: as §2

[5] = Quantitative High-Throughput drug screen in 47 multiple myeloma cell lines against the NCATS MIPE library collection: Karpas620_DSMZ cell viability assay (AID 1918959); settings: Karpas620 myeloma viability, CellTiter-Glo ATP luminescence, 48 h; series mostly up to 45.8 µM; note: nearly all actives have a fitted effect of over 30% in size
Procedure, shortened: as §1

[6] = Quantitative High-Throughput drug screen in 47 multiple myeloma cell lines against the NCATS MIPE library collection: KMM1_JCRB cell viability assay (AID 1918960); settings: KMM1 myeloma viability, CellTiter-Glo ATP luminescence, 48 h; series mostly up to 45.8 µM; note: nearly all actives have a fitted effect of over 30% in size; note: potency is the fitted concentration of half-maximal effect
Procedure, shortened: as §3

[7] = Quantitative High-Throughput drug screen in 47 multiple myeloma cell lines against the NCATS MIPE library collection: AMO1_DSMZ cell viability assay (AID 1918927; note: nearly all actives have a fitted effect of over 30% in size); settings: AMO1 myeloma cells viability, CellTiter-Glo ATP luminescence, 48 h; series mostly up to 45.8 µM
Procedure, shortened: as §2

[8] = Quantitative High-Throughput drug screen in 47 multiple myeloma cell lines against the NCATS MIPE library collection: Delta47_JCRB cell viability assay (AID 1918925; note: nearly all actives have a fitted effect of over 45% in size); settings: Delta47 myeloma viability, CellTiter-Glo ATP, 48 h; series mostly up to 45.8 µM
Procedure, shortened: as §2

## Nc1nc(=O)n([C@H]2C[C@H](O)[C@@H](CO)O2)cc1F
[1]
  Potency: inactive
[2]
  Potency: inactive
[3]
  Potency: 526 nM (active)
[4]
  Potency: inactive
[5]
  Potency: inactive
[6]
  Potency: 7.4 nM (active)

## CCCCCCCCCCCCc1ccc(S(=O)(=O)Nc2nncs2)cc1
[1]
  Potency: inactive
[3]
  Potency: inactive
[5]
  Potency: inactive
[6]
  Potency: inactive

## COc1ccc2cc([S+]([O-])Cc3ncc(C)c(OC)c3C)nc2c1
[1]
  Potency: inactive
[2]
  Potency: inactive
[3]
  Potency: inactive
[4]
  Potency: inactive

## Cc1ccc(-n2[nH]c(C)c(N=Nc3cccc(-c4cccc(C(=O)O)c4)c3O)c2=O)cc1C
[1]
  Potency: 20900 nM (active)
[7]
  Potency: inactive
[4]
  Potency: inactive
[6]
  Potency: inactive

## O=C(C=CC=Cc1ccc2c(c1)OCO2)N1CCCCC1
[1]
  Potency: inactive
[2]
  Potency: inactive
[4]
  Potency: inactive

## CCN1CCN(C(=O)N[C@H](C(=O)N[C@@H]2C(=O)N3C(C(=O)O)=C(CSc4nnnn4C)CS[C@@H]23)c2ccc(O)cc2)C(=O)C1=O
[8]
  Potency: inactive
[2]
  Potency: inactive
[7]
  Potency: inactive
[3]
  Potency: inactive
